# Data taken from the supplement of paper PMC6555819.
# How the values were obtained:
# Experiment in all cases: PBM binding z-score (relative to random genomic background probes); higher = stronger binding; sequences stand for … in GC…GCGATTGACAGCGTAGAATGAAGG
# [1] = test system: FXR:RXRa (NR concentration 270 nM, RXRa partner concentration 90 nM)
# Outline: (§1)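 For binding z-scores, the reference was random background probes on custom Agilent 4×180K protein-binding microarrays. These arrays were incubated 1 h with ligand-free nuclear receptor dimers in PBS pH 7.4, 2% milk, 0.02% Triton X-100, 1 mM DTT, 0.2 mg/mL BSA and 0.4 mg/ml salmon testes DNA. Fluorescence was scanned after antibody detection of each partner (one per run) and regression-normalized.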
# [2] = test system: LXRa:RXRa (NR concentration 270 nM, RXRa partner concentration 90 nM)
# Outline: as §1
# [3] = test system: LXRa homodimer (NR concentration 270 nM)
# Outline: as §1
# [4] = test system: LXRb:RXRa (NR concentration 270 nM, RXRa partner concentration 90 nM)
# Outline: as §1
# [5] = test system: LXRb homodimer (NR concentration 270 nM)
# Outline: as §1
# [6] = test system: PPARa:RXRa (NR concentration 270 nM, RXRa partner concentration 90 nM)
# Outline: as §1
# [7] = test system: PPARg:RXRa (NR concentration 180 nM, RXRa partner concentration 90 nM)
# Outline: as §1
# [8] = test system: PPARg:RXRa 270nM:90nM, anti-RXR (NR concentration 270 nM, RXRa partner concentration 90 nM)
# Outline: as §1
# [9] = test system: PPARg:RXRa 30nM:10nM, anti-RXR (NR concentration 30 nM, RXRa partner concentration 10 nM)
# Outline: as §1
# [10] = test system: PPARg:RXRa 90nM:30nM, anti-RXR (NR concentration 90 nM, RXRa partner concentration 30 nM)
# Outline: as §1
# [11] = test system: PPARg:RXRa DBDmut IVT, anti-RXR (DBD mutation: RXRa K156A/R161A, NR concentration 270 nM, RXRa partner concentration 90 nM)
# Outline: as §1
# [12] = test system: PPARg:RXRa IVT, anti-PPARg (NR concentration 270 nM, RXRa partner concentration 90 nM)
# Outline: as §1
# [13] = test system: PPARg DBDmut:RXRa IVT, anti-PPARg (DBD mutation: PPARg1 K132A/R137A, NR concentration 270 nM, RXRa partner concentration 90 nM)
# Outline: as §1
# [14] = test system: PPARg DBDmut IVT, anti-PPARg (DBD mutation: PPARg1 K132A/R137A, NR concentration 270 nM)
# Outline: as §1
# [15] = test system: PPARg homodimer (NR concentration 180 nM)
# Outline: as §1
# [16] = test system: PXR:RXRa (NR concentration 270 nM, RXRa partner concentration 90 nM)
# Outline: as §1
# [17] = test system: PXR homodimer (NR concentration 270 nM)
# Outline: as §1
# [18] = test system: RARa:RXR (NR concentration 270 nM, RXRa partner concentration 90 nM)
# Outline: as §1
# [19] = test system: RARa homodimer (NR concentration 270 nM)
# Outline: as §1
# [20] = test system: RARb:RXRa (NR concentration 270 nM, RXRa partner concentration 90 nM)
# Outline: as §1
Sequence,PBM binding z-score [1],PBM binding z-score [2],PBM binding z-score [3],PBM binding z-score [4],PBM binding z-score [5],PBM binding z-score [6],PBM binding z-score [7],PBM binding z-score [8],PBM binding z-score [9],PBM binding z-score [10],PBM binding z-score [11],PBM binding z-score [12],PBM binding z-score [13],PBM binding z-score [14],PBM binding z-score [15],PBM binding z-score [16],PBM binding z-score [17],PBM binding z-score [18],PBM binding z-score [19],PBM binding z-score [20]
CCTTACGGGTCACTCCCGGTTATAGCATCGGAGT,4.78,7.33,2,4.66,0.279,4.23,2.63,3.52,0.522,2.33,2.29,3.2,-0.351,0.418,2.11,3.32,0.36,3.34,1.06,3.65
CCTAGTTGGTCAGGAGGTCACAGACCGGATATGA,4.08,3.46,1.53,3.38,0.251,4.41,3.79,4.28,1.81,3.37,1.33,3.88,0.154,0.248,3.25,4.28,1.01,4.9,1.4,3.79
TAGCCTATGTCATGGGCCAGTATACCACGCGAAC,-0.15,-0.356,-0.253,-0.589,-0.827,-0.267,0.56,-0.0658,-0.369,-0.213,-0.759,0.165,-0.733,0.201,-0.377,-0.487,-0.151,0.249,-0.171,0.192
AATACAGGGTCATCGTAGCCCAGAGTACGCACAG,6.98,5.87,2.36,4.47,1,5.89,6.62,6.26,3.25,4.75,3.35,5.25,2.19,2.43,2.47,4.07,0.552,4.59,0.855,4.29
TCGTGTAGGTTACCAATGGGGCATTCAGCTTTCT,0.486,1.81,0.0515,1.44,0.0224,1.43,-0.0806,1.21,2.25,1.67,3.06,2.01,0.246,0.154,1.17,0.375,-0.304,0.543,-0.0616,1.31
CCTACTGGGCCATCAGGTCATTGGTATCAACGTT,1.47,1.25,1.08,1.78,-0.424,2.91,2.98,3.68,1.17,2.79,4.05,5.2,-1.01,-0.269,1.09,1.67,0.395,2.04,-0.0401,2.25
TTACCATGGTGAAGGTCGTTGATCCCTCTGTAGA,1.59,1.54,-0.212,1.35,-0.704,1.64,1.06,2.74,1.09,2.44,-0.0288,0.772,-0.132,-0.462,0.317,1.1,0.0781,0.942,-0.727,0.811
TGAATGCGGTTATAAGATCAGGGAACGTTGCAAA,-0.202,-0.262,-0.342,-0.407,-0.259,-0.272,-0.0336,0.0368,0.119,-0.242,-1.13,0.042,0.512,0.235,0.329,-0.103,0.0437,-0.0387,-0.0517,0.025
GCTAGCAGGCCGTTTGGGTCACTCAATGACGGGC,0.0511,-0.392,-0.828,-0.0413,-1.11,0.602,-0.107,-0.514,-0.56,-0.437,-0.553,-0.27,-1.62,-1.46,-0.598,0.292,-0.556,0.575,-1.38,1.14
CTACCAAGGTGAATAAGGTCGTTGATTACTATTC,1.18,1.3,0.402,1.58,-0.326,2.22,0.631,1.01,0.203,0.602,1.82,2.39,0.0322,-0.387,0.714,2.37,2.32,2.44,0.949,1.71
CCTGCCAGGTCATGGTCAGCTAATCTACAGTATG,3.97,3.04,-0.0461,2.28,-0.151,3.94,2.04,2.5,0.448,1.27,2.15,2.35,-0.561,-0.338,1.2,2.16,0.231,2.61,-0.0161,3.78
TCTAGCAGGCCAGTGGGTCACTCAAGAGGTACGG,0.165,0.09,-0.387,0.111,-1.21,1.83,1.59,2.19,1.78,2.09,2.62,3.66,-0.249,-0.535,-0.0883,0.324,-0.497,1.16,-0.945,1.48
TCATATAGGTAAAGGTGAAAGTGGAACGATATGA,0.702,1.31,-0.0893,1.28,-0.406,3.54,4.42,4.97,4.56,5.14,3.98,4.19,1.25,1.26,1.46,1.17,0.224,2.26,0.548,2.13
CCTCGGAGGACAGAGGGTCAGAGCTGTCCGCTTT,0.828,0.75,-0.594,0.328,-1.2,1.2,-0.24,0.834,-0.79,-0.115,-0.421,0.141,-1.61,-1.81,0.33,0.62,-0.49,1.14,-0.305,2.22
